According to PubChem BioAssay (NCATS):
“And” between values parts separate entries of the source, which are not always exact repeats. Equal values may be shown once. Records with an inconclusive call do not appear. A call without a number means that no potency is given here. The source made the active and inactive calls. Unless noted, calls follow the shape of the dose curve; as a rule, active = well fitted curve in either direction with a large enough effect (not every such curve was filed as active); inconclusive = small, poorly fitted or top-dose-only effect, or another doubt; inactive = flat fitted curve, though single readings scatter. Starred links: 1 amine or outer side, 2 acyl side, 3 side chain; linkers in the order of their positions; H or OH if unused. Positions of bridges follow the written chain, without caps; N, C: chain ends. Bridge positions count the residues as written; N and C are the ends. Non-standard residues stand in square brackets, D forms with d. Square brackets hold non-standard residues; d marks the D form. Residues, ends and D or L forms follow the SMILES beside them. Peptide text beside a SMILES is read from it. * marks the point of attachment. *: point of attachment. Ileψ(thiazoline)Cys = CC[C@H](C)[C@H](N)C1=N[C@H](C(=O)*)CS1; X1 = NC1=N[C@@H](O)C[C@@H]([C@@H](N[*:1])C(=O)[*:2])N1; ΔAla(Z-3-ureido) = NC(=O)N/C=C(\N)C(=O)O; d(aIle) = CC[C@H](C)[C@@H](N)C(=O)O; β3hOrn = NCCC[C@H](N)CC(=O)*; dOrn = NCCC[C@@H](N)C(=O)O; Dap = NC[C@H](N)C(=O)O

System: not listed separately
Assay: Stat Signaling Pathway (AID 446);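 also: ME-180 cervical cancer cells given 40 pM IL-6 alongside compound; SIE-controlled beta-lactamase reporter measured as 460/530 nm FRET emission ratio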
Details: ME-180 (cervical carcinoma) SIE beta-lactamase reporter, IL-6 stimulated, 5 h; series mostly up to 17.2 µM
Outline: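 IL-6/STAT signaling read in ME-180 cells via an SIE beta-lactamase reporter. Stimulus was 40 pM IL-6 (its AC50) for 5 hrs, so both activation and inhibition register.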

Structure (SMILES)	outcome
C[N+]1(C)CCC[C@H]1C(=O)[O-]	inactive
CC(C)(CO)[C@H](O)C(=O)NCCC(=O)O	inactive
CCc1c(C)[nH]c2c1C(=O)[C@H](CN1CCOCC1)CC2	inactive
Nc1nc(=S)c2ncn([C@H]3O[C@@H](CO)[C@@H](O)[C@@H]3O)c2[nH]1	inactive
C[C@H](CCC(=O)O)[C@H]1CC[C@@H]2[C@H]3[C@@H](CC[C@@]21C)[C@]1(C)CC[C@H](O)C[C@@H]1C[C@@H]3O	inactive
CS(=O)(=O)c1ccc([C@H](O)[C@H](CF)NC(=O)C(Cl)Cl)cc1	inactive
CC[C@]1(c2ccccc2)NC(=O)N(C)C1=O	inactive
CC[C@H](C)[C@H](N)C1=N[C@H](C(=O)N[C@@H](CC(C)C)C(=O)N[C@@H](CCC(=O)O)C(=O)N[C@@H](C(=O)N[C@H]2CCCCNC(=O)[C@@H](CC(N)=O)NC(=O)[C@@H](CC(=O)O)NC(=O)[C@@H](Cc3cnc[nH]3)NC(=O)[C@@H](Cc3ccccc3)NC(=O)[C@@H]([C@@H](C)CC)NC(=O)[C@@H](CCCN)NC2=O)[C@@H](C)CC)CS1 ({Ileψ(thiazoline)Cys}-LE[d(aIle)]K[dOrn][d(aIle)][dF][dH][dD][dN]; lactam 4-C)	inactive
CO[C@@H]1C=CO[C@]2(C)Oc3c(C)c(O)c4c(O)c(c(C=NN5CCN(C)CC5)c(O)c4c3C2=O)NC(=O)C(C)=CC=C[C@H](C)[C@H](O)[C@H](C)[C@H](O)[C@H](C)[C@H](OC(C)=O)[C@H]1C	inactive
C[C@@H](CNC1CCCCC1)OC(=O)c1ccccc1	inactive
CC#C[C@@]1(O)CC[C@H]2[C@@H]3CCC4=CC(=O)CCC4=C3[C@H](c3ccc(N(C)C)cc3)C[C@]21C	inactive
Cc1cccc(CN2CCN([C@@H](c3ccccc3)c3ccc(Cl)cc3)CC2)c1	inactive
Cc1ccsc1/C=C\C1=NCCCN1C	inactive
CC(=O)O[C@H]1C[C@H]2CC[C@@H]3[C@@H](CC[C@]4(C)[C@H](OC(C)=O)[C@H]([N+]5(C)CCCCC5)C[C@@H]34)[C@]2(C)C[C@H]1[N+]1(C)CCCCC1	inactive
O=C(O)COCCN1CCN([C@@H](c2ccccc2)c2ccc(Cl)cc2)CC1	inactive
C[N+]1(C)CC[C@@H](OC(=O)[C@@](O)(c2ccccc2)C2CCCC2)C1	inactive
C[C@H](NCCC(c1ccccc1)c1ccccc1)c1ccccc1	inactive
NCCC[C@H](N)CC(=O)N[C@H]1CNC(=O)[C@@H]([C@@H]2C[C@H](O)N=C(N)N2)NC(=O)/C(=C/NC(N)=O)NC(=O)[C@@H](CO)NC(=O)[C@@H](CO)NC1=O (β3hOrn-[Dap][dS][dS][ΔAla(Z-3-ureido)][X1]; lactam 1-C)	inactive
C=CCO[C@@H](Cn1ccnc1)c1ccc(Cl)cc1Cl	inactive
C#C[C@]1(O)CC[C@@H]2[C@H]3CCC4=CCCC[C@@H]4[C@@H]3CC[C@@]21C	inactive
CC1(C)[C@@H](OC(=O)CCC(=O)O)CC[C@@]2(C)[C@H]1CC[C@@]1(C)[C@H]2C(=O)C=C2[C@H]3C[C@](C)(C(=O)O)CC[C@]3(C)CC[C@@]21C	inactive
OCCOCCN1CCN([C@@H](c2ccccc2)c2ccc(Cl)cc2)CC1	inactive
CN1CCO[C@H](c2ccccc2)c2ccccc2C1	inactive
O=C(N[C@@H](CO)[C@@H](O)c1ccc([N+](=O)[O-])cc1)C(Cl)Cl	inactive

Target: Glucocorticoid receptor (Homo sapiens) (UniProt P04150)
Sequence (P04150 whole entry, looked up): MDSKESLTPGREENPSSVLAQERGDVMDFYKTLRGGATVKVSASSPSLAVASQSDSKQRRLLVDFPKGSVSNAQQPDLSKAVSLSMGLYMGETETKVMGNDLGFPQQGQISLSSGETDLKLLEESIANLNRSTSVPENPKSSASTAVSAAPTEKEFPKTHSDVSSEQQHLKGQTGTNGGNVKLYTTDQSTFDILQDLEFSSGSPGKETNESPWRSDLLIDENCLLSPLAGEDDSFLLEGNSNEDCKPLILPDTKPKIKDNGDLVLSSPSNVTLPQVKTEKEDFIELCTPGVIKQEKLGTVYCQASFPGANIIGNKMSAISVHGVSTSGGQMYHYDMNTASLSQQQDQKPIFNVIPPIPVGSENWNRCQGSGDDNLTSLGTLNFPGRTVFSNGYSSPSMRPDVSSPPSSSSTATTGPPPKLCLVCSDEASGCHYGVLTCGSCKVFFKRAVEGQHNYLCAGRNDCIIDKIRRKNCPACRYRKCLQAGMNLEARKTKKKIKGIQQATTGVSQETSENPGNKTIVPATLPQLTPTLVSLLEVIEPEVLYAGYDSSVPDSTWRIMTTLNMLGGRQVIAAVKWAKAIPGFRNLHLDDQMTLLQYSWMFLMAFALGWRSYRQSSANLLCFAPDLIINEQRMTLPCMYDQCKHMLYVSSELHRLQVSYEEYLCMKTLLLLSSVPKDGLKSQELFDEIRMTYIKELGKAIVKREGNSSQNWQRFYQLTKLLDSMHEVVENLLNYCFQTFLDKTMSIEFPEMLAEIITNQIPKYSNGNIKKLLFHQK
Assay: GR-GFP Redistribution (AID 450;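 active = compounds whose dose series gives a full or clear partial fitted curve of increased nuclear translocation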; also: potency is read from the fitted curve at half-maximal effect)
Details: U2OS GR-GFP nuclear translocation, laser cytometry, 2 h

Structure (SMILES)	Potency
S=C(NC1CCCCC1)N1CCC([C@H]2C=NC=N2)CC1	> 20.6 µM (inactive)
C=C1c2c(Cl)ccc(O)c2C(O)=C2C(=O)[C@@]3(O)C(O)=C(C(N)=O)C(=O)[C@@H](N(C)C)[C@@H]3[C@@H](O)[C@H]12	> 20.6 µM (inactive)
CCC(=O)OCC(=O)[C@@]1(OC(=O)CC)[C@H](C)C[C@@H]2[C@@H]3[C@H]([C@@H](O)C[C@@]21C)[C@]1(C)C=CC(=O)C=C1C[C@@H]3Cl	0.00423 µM (active)
Nc1nc(=S)c2ncn([C@H]3O[C@@H](CO)[C@@H](O)[C@@H]3O)c2[nH]1	> 20.6 µM (inactive)
COCCOC(=O)C1=C(C)NC(C)=C(C(=O)OC(C)C)[C@H]1c1cccc([N+](=O)[O-])c1	> 20.6 µM (inactive)
C=C1CC23C[C@H]4[C@@H]5[C@@]6(C)C[C@H](OC(=O)c7ccccc7)[C@@H](OC(C)=O)[C@]57[C@@H]2[C@@H](OC(C)=O)[C@H]1[C@@H](O)[C@H]3[C@H]7N4C6	> 20.6 µM (inactive)
O=C(N/N=C\c1ccc([N+](=O)[O-])o1)c1ccc(O)cc1	> 20.6 µM (inactive)
C[C@@H](CNC1CCCCC1)OC(=O)c1ccccc1	> 20.6 µM (inactive)
Cc1cccc(CN2CCN([C@@H](c3ccccc3)c3ccc(Cl)cc3)CC2)c1	> 20.6 µM (inactive)
Cc1ccsc1/C=C\C1=NCCCN1C	> 20.6 µM (inactive)
CC(=O)O[C@H]1C[C@H]2CC[C@@H]3[C@@H](CC[C@]4(C)[C@H](OC(C)=O)[C@H]([N+]5(C)CCCCC5)C[C@@H]34)[C@]2(C)C[C@H]1[N+]1(C)CCCCC1	> 20.6 µM (inactive)
COc1cc(OC)c2c(c1Cl)O[C@@]1(C2=O)[C@H](C)CC(=O)C[C@@H]1OC	> 20.6 µM (inactive)
O[C@H](c1cc(C(F)(F)F)nc2c(C(F)(F)F)cccc12)[C@H]1CCCCN1	> 20.6 µM (inactive)
C[C@H](NCCC(c1ccccc1)c1ccccc1)c1ccccc1	> 20.6 µM (inactive)
C=CCO[C@@H](Cn1ccnc1)c1ccc(Cl)cc1Cl	> 20.6 µM (inactive)
C#C[C@]1(O)CC[C@@H]2[C@H]3CCC4=CCCC[C@@H]4[C@@H]3CC[C@@]21C	> 20.6 µM (inactive)
CC1(C)[C@@H](OC(=O)CCC(=O)O)CC[C@@]2(C)[C@H]1CC[C@@]1(C)[C@H]2C(=O)C=C2[C@H]3C[C@](C)(C(=O)O)CC[C@]3(C)CC[C@@]21C	> 20.6 µM (inactive)
COc1ccc([C@@H]2CC(=O)c3c(O)cc(O)cc3O2)cc1O	> 20.6 µM (inactive) and > 46 µM (inactive)
